Measurements as given in PubChem BioAssay AID449762 (Southern Research Specialized Biocontainment Screening …, 2010).
Hit rate of the full screen: of about 330,000 compounds, about 1,900 (0.58%) were called active. Roughly 4% stayed inconclusive and do not appear here. The list is a sample of the results. Measured potencies and affinities stand elsewhere. Values without a mark were called inactive. No stated cut-off is given here; in the data, inconclusive means inhibition above about 70% without an active follow-up result; inactive means below that.

Assay: M. tuberculosis growth inhibition, HTS (AID 449762);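 further: bacterial growth assessed after seven days of incubation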
Details: M. tuberculosis H37Rv growth inhibition, 7H9 media; at 25 µM; stronger effect = higher value

Structure (SMILES) | inhibition [%]
CS(=O)(=O)N(CC(=O)Nc1ccc(C(N)=O)cc1)C1CCCCC1 | 0.92
CN(CC(=O)Nc1cccc(F)c1)C(=O)CCN1C(=O)C2CC=CCC2C1=O (stereo not given) | -7.97
Cc1ccc(C(=O)N2CCC3(CC2)NCCc2[nH]cnc23)cc1 | 0.45
CCOC(=O)c1c(-c2ccccc2)c2cc(OC)ccc2n1CCCN(C)C | 47.1
Cn1c(=O)c(C(=O)NNC(=O)c2ccccc2Cl)c(O)c2ccccc21 | 53.6
Cn1c(=O)c(C(=O)NNC(=O)c2ccccc2Br)c(O)c2ccccc21 | 45.1
Cc1ccc(C(=O)N/C(=C\c2cccnc2)c2nc3ccccc3[nH]2)cc1 | -7.38
Cc1ccc(C(=O)N/C(=C\c2cccs2)c2nc3ccccc3[nH]2)cc1 | -6.82
CC(C)[C@@]1(c2ccc(Cl)cc2)ON(c2ccccc2C(F)(F)F)C1=O | -3.69
CCn1c(C)c(C)c2cc(C(=O)NCCCN3CCCC3)ccc21 | -0.8
O=C(NC(=S)Nc1nc2c(s1)CCCC2)c1ccccc1 | 2.45
O=C(Nc1nc2c(s1)CCCC2)Oc1ccccc1 | -2.24
O=C(COc1ccc([N+](=O)[O-])cc1)N/N=C/c1cc([N+](=O)[O-])ccc1N1CCOCC1 | 3.18
CCC(C)NC(=O)CNC(=S)N(Cc1ccccc1)Cc1cccnc1 (stereo not given) | -7.33
Cc1ccc(NCC(O)C(O)C(O)CO)cc1C (stereo not given) | -7.11
Cc1cc(NC(=O)CCC(=O)N(c2ccccc2)C(C(=O)NC2CCCC2)c2ccccc2C)no1 (stereo not given) | 0.1
COc1ccc(N(C(=O)/C=C/C(=O)Nc2cc(C)on2)C(C(=O)NC2CCCC2)c2ccccc2C)cc1 (stereo not given) | 40
CCCCCn1c(CCC(=O)Oc2ccccc2OC)nc2c1c(=O)[nH]c(=O)n2CCCC | 4.88
COc1ccccc1CNC(=O)COC(=O)c1ccccc1SCC(=O)N1CCCC1 | 1.81
COc1ccccc1OCC(=O)N(Cc1nnc(-c2ccccc2Cl)o1)C1CC1 | 0.28
COCCN(Cc1ccccc1)P(=O)(O)c1ccccc1OCC(=O)O | -0.51
C/C(O)=C/c1nc2ccccc2[nH]c1=O | 3.14
Cc1ccc2oc(=O)c(/C=C(\O)c3ccccc3)nc2c1 | -2.76
CC(=O)Nc1ccc(NC(=O)C(C)Oc2ccc(C)nc2[N+](=O)[O-])cc1 (stereo not given) | 6.29

Structure (SMILES) | inhibition [%]
CCN(CCn1cccn1)C(=O)c1cc(COc2cccc3cccnc23)on1 | -3.82
CC(C)(C)c1ccc(C(=O)N2CCN(CCNC(=O)C(=O)NCc3ccccc3)CC2)cc1 | -0.83
Cc1ccc(C(=O)N2CCN(CCNC(=O)C(=O)NCc3ccc(Cl)cc3)CC2)cc1 | 4.33
O=C(Nc1ccccc1)N(CCCN1CCOCC1)Cc1ccccc1F | -5.07
CCOC(=O)N1CCC2(CC1)CC(=O)c1c(ccc3oc(C(=O)O)c(C)c13)O2 | -2.67
c1ccc2c(c1)CC(N1CCCCC1)c1ccccc1S2 (stereo not given) | 0.42
COc1ccc2c(c1)CC(N1CCN(C)CC1)c1cc(OC)ccc1S2 (stereo not given) | 9.95
O=C(Nc1cc([N+](=O)[O-])ccc1C(=O)NCCN1CCOCC1)c1ccccc1 | 5.18
COCCn1c(SCc2nnc(-c3ccc(OC)c(OC)c3)o2)nnc1-c1ccncc1 | 5.88
Cc1ccc(-c2nnc(NCc3nc4ccccc4[nH]3)c3ccccc23)cc1S(=O)(=O)N(C)C | -2.52
Cn1c(-c2sc3cc(C(F)(F)F)cnc3c2-c2ccccn2)n[nH]c1=S | -2.76
O=C(OCC(=O)N1CCCC1)c1ccccc1O | 3.14
O=C(OCC(=O)N1CCCCCC1)c1ccccc1Br | 4.05
CC1CN(C(=O)COC(=O)c2ccc(F)cc2Cl)CC(C)O1 (stereo not given) | 6.83
CC12CCC(C(=O)NCCCN3CCOCC3)(C(Br)C1=O)C2(C)C (stereo not given) | -0.09
Cc1cc(Cc2c(O)[nH]c(=S)[nH]c2=O)ccc1OC(C)C | -6.7
COC(=O)C1(CC2CC(c3ccccc3)=NO2)CCN(C(=O)OC(C)(C)C)CC1 (stereo not given) | 3.82
Cc1cc(Cl)ccc1OCCCC(=O)NN | 13.1
Cc1cc(Cl)ccc1OCCCC(N)=O | -4.53
CCc1ccc(/C=C2/SC(=S)N(CCC(=O)NCCCN3CCOCC3)C2=O)cc1 | -8.2
CN1CCN(c2ccc(NC(=O)c3ccc(-c4cccc([N+](=O)[O-])c4)o3)cc2)CC1 | 0.14
CC(C)(C)C(=O)N1CCN(c2ccc(NC(=O)c3ccco3)cc2)CC1 | 2.75
COCCN1CCN(C(=O)c2cc(COc3cc(C)ccc3C)on2)CC1 | -2.97
Cc1cnc(NC(=O)CC2CCCC2)s1 | 1.33

Structure (SMILES) | inhibition [%]
Cc1cnc(NC(=O)C2CCC(C(C)(C)C)CC2)s1 (stereo not given) | -5.46
Cc1cccc(NC(=O)COC(=O)c2ccc3c(=O)n4c(nc3c2)CCC4)c1 | 0.33
CCNC(=O)NC(=O)C(C)On1nnc2ccc(S(=O)(=O)N(CC)CC)cc21 (stereo not given) | -3.62
C=CCSc1nc(N)c2c(C)c(C)sc2n1 | -14.5
O=c1c2c(-c3ccc(Cl)cc3)csc2ncn1/N=C/c1cccc([N+](=O)[O-])c1O | 3.59
O=c1c2c(-c3ccccc3)csc2ncn1/N=C/c1cccc([N+](=O)[O-])c1O | 0.37
CCOC(=O)N1CCN(c2c(NCC3CCCO3)c(=O)c2=O)CC1 (stereo not given) | 2.94
COC(=O)c1cccc(NC(=O)CSc2nnc(C)o2)c1 | 3.7
Nc1ccc(CC2SC(=O)NC2=O)cc1 (stereo not given) | -2.9
CCOc1ccc(CC2S/C(=N/c3ccccn3)NC2=O)cc1 (stereo not given) | -1.03
CCc1c(C(=O)Nc2ccc(OC)cc2)[nH]c(C)c1C(C)=O | 0.65
O=S(=O)(Nc1ncccn1)c1ccc(Cl)cc1 | -3.71
CCC(=O)Nc1nc2nc(-c3ccccc3)cc(=O)n2[nH]1 | -4.67
CCCC(=O)Nc1nc2nc(-c3ccccc3)cc(=O)n2[nH]1 | -6.79
Clc1cccc(Cl)c1COc1ccncc1 | -7.66
O=C(CNC(=O)c1ccccc1Cl)OC1CCOC1=O (stereo not given) | 0.14
O=C(Nc1ccc2nsnc2c1)C1CC1 | 0.63
CC(=O)c1cccc(NC(=S)NC2CC2)c1 | -5.17
S=C(Nc1ccc2nsnc2c1)NC1CCCCC1 | -5.66
CC(=O)c1cccc(NC(=S)NC2CCCCC2)c1 | 0.31
CCc1c(C)sc(NC(=O)c2cc(-c3cc(OC)ccc3OC)on2)c1C#N | 9.02
CCCCCCCCNC(CO)(CO)CO | -13.8
O=C(C1=C[C@H](c2ccc(Br)cc2)C[C@H](OCCCCO)O1)N1CCOCC1 | 8.9
CCn1cc(CNC(=O)C2CCC(=O)N(C3CCCCCC3)C2)cn1 (stereo not given) | -6.38

Structure (SMILES) | inhibition [%]
COC(=O)C1=NNC(C(=O)c2ccco2)C1c1ccccc1 (stereo not given) | 4.3
CCOC(=O)c1ccccc1NC(=O)COC(=O)C1CCCC1 | 27.5
CC[C@@H](C)[C@H](CN[C@H](CNC)[C@@H](C)O)NCCc1ccc(OC)cc1 | 0.9
CC[C@H](C)[C@@H](CNC)NC[C@@H](Cc1ccc(O)cc1)NCC(C)(C)C | -12.2
CCCCN(CC)C(=O)CSc1nc2ccccc2c(=O)n1CC1COc2ccccc2O1 (stereo not given) | 15
O=C(NCc1cccc(Cl)c1)c1cc(=O)[nH]c2ccccc12 | -6.18
CCOC(=O)CN(C#N)c1nc(C)cc(C)n1 | -0.56
COC(=O)CN(C#N)c1nc(OC)nc(N(C)C)n1 | 9.53
O=C(COC(=O)c1ccccc1)Nc1cc(S(=O)(=O)N2CCCCCC2)ccc1Cl | -13
CCN1C(=O)[C@@H]2[C@@H](c3ccc(-c4ccc(C(C)=O)cc4)c(OC)c3)N3CCC[C@@]3(C(=O)OC)[C@@H]2C1=O | 18.4
CC(=O)C[C@H](O)CC(=O)[C@H]1OC(=O)CCCCCCc2ccccc21 | 4.94
CC1(C)CC(=O)C2=C(C1)Nc1ccccc1[S@]2=O | 1.12
COc1ccc(C2=NCCc3cc(OC)c(OC)cc32)cc1OC | 4.26
COc1ccc(CC2(CO)CCN(C/C=C/c3ccccc3OC)CC2)cc1 | 50.6
OCC1(Cc2ccccc2Cl)CCN(C/C=C/c2ccccc2)CC1 | 2.72
Cc1ccc(-n2nc(CC#N)c(C#N)c2N)cc1Cl | -3.34
O=Nc1c(O)[nH]c2ccc(F)cc12 | -7.36
Cc1ccc2[nH]c(O)c(N=O)c2c1 | -3.5
O=C(CSc1cccc[n+]1[O-])Nc1cccc(Oc2ccccc2)c1 | 2.29
O=C(C1CC(=O)N(c2ccc3c(c2)OCCO3)C1)N1CCN(Cc2ccccc2F)CC1 (stereo not given) | -2.42
COc1cccc2sc3ccc(C#Cc4ccc(N)cc4)cc3c(=O)c12 | 39.9
COc1cccc2sc3ccc(C#CC4(O)CCCCC4)cc3c(=O)c12 | 47.6
COc1ccc(S(=O)(=O)Cc2ccc(C(=O)N3CCN(C4CCCCC4)CC3)o2)cc1 | -3.99
